Assay outcomes: PubChem BioAssay, Sanford-Burnham Center for Chemical Genomics
PABP polyA inh = blocks human PABP binding to poly(A) RNA; calls only at 35 µM; actives 1% (n = 290,000); P11940; fluorescence polarization;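 also: calls also rest on retests at 20 µM and on dose response follow-up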
APOBEC3G inh = blocks human APOBEC3G single-stranded DNA deamination; recombinant A3G, ssDNA deamination FAM/TAMRA fluorescence; inhibition, % at 20 µM; actives 0.28% (n = 330,000); AID 493012; Q9HC16;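 active = inhibition of at least 40% at 20 µM, with no more than 30% in the related APOBEC3A deaminase screen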
PHOSPHO1 inh = inhibitors of human PHOSPHO1 phosphatase; recombinant PHOSPHO1, absorbance phosphatase assay; inhibition, % at 13.3 µM; actives 1.1% (n = 290,000); AID 1565; in the data active = inhibition above about 60%
eIF4H FP inh = inhibitors of RNA binding by human eIF4H. inhibition, % at 35 µM. eIF4H fluorescence polarization binding assay. actives 0.94% (n = 290,000). AID 2012;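 also: calls also rest on retests at 20 µM and on dose response follow-up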
MLLE-PAM2 inh = inhibitors of microRNA-mediated deadenylation, human PABP1 MLLE binding. P11940. GST-MLLE / FITC-PAM2 fluorescence polarization. inhibition, % at 20 µM. actives 0.36% (n = 360,000). AID 588489; in the data active = inhibition above about 35%, passing the limit was not always enough
APOBEC3A inh = human APOBEC3A DNA deaminase inhibition; AID 493011; inhibition, % at 20 µM; recombinant A3A, FAM/TAMRA ssDNA deamination fluorescence; actives 0.41% (n = 330,000);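 active = at least 40% inhibition at 20 µM here, with at most 30% in a related deaminase screen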
APOBEC3A confirm = APOBEC3A (human) deaminase inhibition, confirmed | shares compounds with APOBEC3A inh | recombinant A3A, ssDNA deaminase UDG fluorescence assay | inhibition, % at 20 µM | actives 63% (n = 1,400);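 active = inhibition reaching a set limit, 80% of the first screen's cutoff, at 20 µM in any replicate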
UDG A3A counter = inhibits UDG, flagging false APOBEC3A inhibitors | inhibition, % at 20 µM | shares compounds with APOBEC3A inh | 1,000 tested, under 10 active | AID 504714 | UDG counterscreen, FAM/TAMRA uracil oligo fluorescence
Hits are given with their value; n = inactive; u = inconclusive; x = no result shown; + = active, no number. Hits are enriched below; roughly 2.6% of the tested compounds scored in any of these assays. Unless noted, no rule for the calls is given here.

SMILES	PABP polyA inh	APOBEC3G inh	PHOSPHO1 inh	eIF4H FP inh	MLLE-PAM2 inh	APOBEC3A inh	APOBEC3A confirm	UDG A3A counter
Cc1ccc(/C=C2/SC(=Nc3ccc(F)cc3)NC2=O)s1	n	n	n	n	n	50.8	63.1	n
CCSc1nc2sc3c(c2c(=O)n1CC)CCC3	n	n	n	n	n	n	x	x
CN1C(=O)c2ccccc2CC12c1ccccc1C(=O)N2C (centres undefined)	x	x	x	x	n	x	x	x
CCCCCCCC[n+]1cccc2c3ccccc3ccc21	n	n	n	n	n	57.3	74.6	n
CC(=O)c1c(C)cc(C)c(CSc2ccccn2)c1C	n	n	x	n	n	58.7	57.5	n
Cc1cc(C)n2nc(C(=O)N3CCN(c4ccc([N+](=O)[O-])cc4)CC3)nc2n1	n	n	n	n	n	n	x	x
C[N+](C)(C)CCCCCC(=O)/C=N/O	n	n	n	n	n	53.0	66.3	n
CCOC(=O)c1cc2c(=O)n3ccccc3nc2n(Cc2ccco2)c1=NC(=O)c1ccc(OC)cc1	n	n	n	n	n	n	x	x
COc1ccc(N2CCN(C(=O)COc3ccc4ccccc4c3)CC2)cc1	n	n	n	n	n	46.4	n	n
CC(C)N(C(=O)COC(=O)c1cccc(S(=O)(=O)N2CC3(C)CC2CC(C)(C)C3)c1)C(C)C (centres undefined)	x	n	x	x	n	n	x	x
ON=Cc1cccn1-c1ccccc1	n	n	n	n	n	n	x	x
COC(=O)c1ccc(OC(=O)/C=C/c2ccco2)cc1	n	n	n	n	n	n	x	x
CCOC(=O)Cc1csc(NC(=O)/C=C/c2ccc(OC)cc2)n1	n	n	n	n	n	n	x	x
Cc1ccnc(NS(=O)(=O)c2ccc(NC(=O)Cc3cccs3)cc2)n1	n	n	n	n	n	54	61	n
COc1ccc(NC(=O)C2CCCN(S(=O)(=O)c3ccc4c(c3)CCCN4C(C)=O)C2)cc1Cl (centres undefined)	x	n	n	x	n	n	x	x
Clc1ccccc1CSc1nnc(Cn2cnc3ccccc32)n1-c1ccccc1	n	n	n	n	n	n	x	x
Cc1cc([N+](=O)[O-])nn1CC(=O)NCCCN1CCOCC1	n	n	n	n	n	n	x	x
CN1CSC2=C(C#N)C(c3cccc(OCc4ccccc4)c3)CC(=O)N2C1 (centres undefined)	n	n	n	n	n	n	x	x
O=C(COC(=O)c1nc(Cl)c(Cl)c(Cl)c1Cl)c1ccc[nH]1	x	n	x	x	n	45	n	x
CC(C)(C)N(NC(=O)Nc1ccc(Cl)c(Cl)c1)C(=O)c1ccccc1	n	n	n	n	n	40.3	n	x
Cc1cccnc1NC(=O)CN1C(=O)COc2ccc(Cl)cc21	n	n	x	n	n	68.7	58.6	n
CN(C[C@H](Cc1ccccc1)N(C[C@H](Cc1ccccc1)N(CCC(C)(C)C)N=O)N=O)N=O	n	n	n	n	n	98	n	n
c1ccc2c(c1)nc(N1CCCCCC1)c1ccccc12	n	n	n	n	n	67	67	n
C[n+]1ccc(/C=C/c2cccs2)cc1	n	n	74.5	n	n	52.4	54.3	x
Cc1cc(C(=O)CSc2nc3ccccc3c(=O)n2C)c(C)n1Cc1ccc2c(c1)OCO2	n	n	n	n	n	n	x	x
SMILES	PABP polyA inh	APOBEC3G inh	PHOSPHO1 inh	eIF4H FP inh	MLLE-PAM2 inh	APOBEC3A inh	APOBEC3A confirm	UDG A3A counter
CC(C(=O)Nc1ccccc1-c1ccccc1)N(C)Cc1nc2ccccc2c(=O)[nH]1 (centres undefined)	n	n	n	n	n	n	x	x
O=C(O)/C(=C\c1ccc(Cl)c([N+](=O)[O-])c1)c1ccc(S(=O)(=O)N2CCCC2)s1	x	n	x	x	n	55	47	n
C[N+](C)(C)CCOC(=O)C1(c2ccccc2)CCCC1	n	n	n	n	n	60	76	n
N#Cc1cccc(NC(=O)Cn2c3[n+](c4ccc(C(F)(F)F)cc42)CCCCC3)c1	n	n	n	n	n	42	60	n
O=C(NCc1ccc(Cl)cc1)NCC(F)(F)F	n	n	n	n	n	n	x	x
CCn1c(C)[n+](Cc2ccccc2)c2ccc(Cl)cc21	n	n	n	n	n	60.3	72.5	n
